Source: PubChem
Arbovirus anti – blocks arbovirus infection | arbovirus infection cell-based antiviral screen | inhibition, % at 10 µM | 0.37% of 200,000 active; in the data active = inhibition above about 30%
Mcl1 Bid PPI – Mcl-1/Bid interaction inhibition; Q07820; TR-FRET Mcl-1/Bid-Dy647 peptide binding, 1536-well; inhibition, % at 21.7 µM; 0.97% of 220,000 active; AID 1021;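 active = compounds that cut the binding signal by more than half at the single screening dose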;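 also: His-tagged Mcl-1 with europium anti-His antibody binding Bid BH3 peptide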
Target sequence (Q07820 whole entry, looked up): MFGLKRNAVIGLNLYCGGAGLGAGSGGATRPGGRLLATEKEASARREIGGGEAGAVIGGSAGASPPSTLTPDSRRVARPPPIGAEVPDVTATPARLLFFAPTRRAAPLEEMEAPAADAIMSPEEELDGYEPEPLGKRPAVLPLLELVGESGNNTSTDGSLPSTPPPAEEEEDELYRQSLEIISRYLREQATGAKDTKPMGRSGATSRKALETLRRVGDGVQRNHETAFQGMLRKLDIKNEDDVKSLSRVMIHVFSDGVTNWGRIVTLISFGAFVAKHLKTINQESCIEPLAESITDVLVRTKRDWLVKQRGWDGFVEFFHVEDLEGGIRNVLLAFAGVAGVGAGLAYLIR
Bim-Mcl-1 – disrupts Bim peptide binding to human Mcl-1; Q07820; Bead-based flow cytometry, Bim peptide-Mcl-1 binding; inhibition, % at 10 µM; 0.1% of 190,000 active; in the data active = inhibition above about 40%
Mcl1 Noxa PPI – Mcl-1/Noxa interaction inhibition | Q07820 | TR-FRET Mcl-1/Noxa peptide binding, 2 h | inhibition, % at 21.7 µM | 1.5% of 220,000 active | AID 1022;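 active = compounds that cut the protein-peptide binding signal by more than 50% relative to plate controls in a single-dose test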;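 also: His-tagged Mcl-1 with rhodamine Noxa BH3 peptide and terbium anti-His antibody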
14-3-3 Bad inh – disrupts binding of bovine 14-3-3 zeta to phospho-Bad peptide. P63103. TR-FRET 14-3-3zeta/Dy647-pBad peptide displacement, 1 h. inhibition, % at 21.7 µM. 0.71% of 220,000 active;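 active = inhibition above about 70%, limit read from the data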
Target sequence (P63103 whole entry, looked up): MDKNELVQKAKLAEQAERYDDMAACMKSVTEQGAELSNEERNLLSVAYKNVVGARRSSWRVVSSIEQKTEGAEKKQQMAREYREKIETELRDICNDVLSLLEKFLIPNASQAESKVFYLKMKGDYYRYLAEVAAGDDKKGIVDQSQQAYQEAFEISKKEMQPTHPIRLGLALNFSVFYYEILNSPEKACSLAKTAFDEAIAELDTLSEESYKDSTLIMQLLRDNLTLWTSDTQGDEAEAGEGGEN
Large screens that a line does not name were inactive. Only some compounds are listed: those with a hit (about 3% of all), similar ones and a draw of the others.

COc1ccc(C2=NN(c3nc(-c4ccccc4)c(CC(=O)O)s3)C(c3ccco3)C2)cc1 (centres undefined)	Mcl1 Noxa PPI 85
CCOC(=O)c1ccc(NC(=O)CSc2nnc(NC(=O)c3ccc(S(=O)(=O)N4CCOCC4)cc3)s2)cc1	none
COc1ccc(C(=O)C2CCCN(Cc3cn[nH]c3-c3ccc(F)cc3)C2)cc1OC (centres undefined)	Mcl1 Bid PPI 96
Cc1ccc(NC(=O)CN2C(=O)N/C(=C/c3cc(C)n(-c4cccc(C(=O)O)c4)c3C)C2=O)cc1	Mcl1 Noxa PPI 73
CC(=O)Nc1ccc(N2CCOCC2)c([N+](=O)[O-])c1	none
C=C(C(=O)c1ccccc1)C(C(=C)C(=O)c1ccccc1)c1ccc(OC)cc1	Mcl1 Bid PPI 69.1 (no result: Arbovirus anti, Bim-Mcl-1)
O=C(c1cnc2ccccc2n1)N1CCN(c2ccc(C(F)(F)F)cn2)CC1	none (no result: Arbovirus anti, Bim-Mcl-1)
COc1cc2c(cc1NC(=O)CCCN1C(=O)CCC1=O)oc1ccccc12	none
COc1cccc(OCc2nc3ccccc3[nH]2)c1	none
COc1cc(SC)ccc1C(=O)N1CCN(c2ccccc2)CC1	Mcl1 Noxa PPI 82
O=C(NC1CCCC1)c1ccc2nc[nH]c2c1	none
CCC(NC(=O)c1ccc(C#CC2(O)CCCCC2)cc1)C(=O)O (centres undefined)	none
CC(C)(C)c1ccc(N/N=C(\C#N)S(=O)(=O)C(C)(C)C)cc1	Arbovirus anti 33.7
CCc1cc(C(=O)O)c(NC(=O)/C=C/c2ccc(OC)c(OC)c2)s1	Arbovirus anti 70.9
Cc1cc2nc(-c3ccc(SCC(=O)N4CCN(C(=O)c5ccco5)CC4)nc3)[nH]c2cc1C	Mcl1 Noxa PPI 71.0
Cc1cc(NC(=O)COC(=O)c2ccco2)no1	none
O=C(c1ccco1)N1CCN(C(=O)N2CCCC2)CC1	none
COc1ccc(N2CCN(C(=O)CSc3nnc(-c4ccco4)n3C)CC2)cc1	none
O=C(/C=C/c1cn(-c2ccccc2)nc1-c1cccnc1)N1CCCC1	none
COc1ccccc1N1C(=O)C2ON(c3ccccc3)C(c3ccc(N(C)C)cc3)C2C1=O (centres undefined)	Mcl1 Noxa PPI 77.7
COc1ccc(NC(=O)/C=C/c2ccc(Br)o2)cn1	Mcl1 Noxa PPI 58.3
Cc1ccc2nc(NC(=O)c3cccc(-c4cc5ccccc5oc4=O)c3)sc2c1	Mcl1 Bid PPI 74.8
CN(C)c1ccc(/C=C2\N=C(c3ccc(Cl)c([N+](=O)[O-])c3)NC2=O)cc1	Mcl1 Noxa PPI 72.6
Cc1ccnc(NS(=O)(=O)c2ccc(NS(=O)(=O)c3ccccc3)cc2)n1	none
CN(C)CCCN(C(=O)c1cccc(N2C(=O)CCC2=O)c1)c1nc2cc3c(cc2s1)OCO3	none
Cc1nc2c(C(=O)NCCc3ccccc3Cl)c[nH]n2c(=O)c1Cl	Arbovirus anti 59.7
CCCCOc1ccc(C(O)C(CN2CCCCC2)c2ccccc2)cc1 (centres undefined)	Arbovirus anti 36.9
Cc1nc(N2CCN(c3ccccc3)CC2)[nH]c(=O)c1Cc1ccccc1	14-3-3 Bad inh 92
COc1ccc(N=c2oc3cc(O)ccc3cc2C(=O)Nc2ccccn2)cc1OC	Mcl1 Noxa PPI 53
C/C(=C\c1ccccc1)CN1CCN(c2ccccc2)CC1	none
Cc1ccc(C)c(S(=O)(=O)NC(C)C(=O)Nc2ccc(-c3nc4ccccc4s3)cc2)c1 (centres undefined)	none
O=c1c2cc(Br)ccc2nc(-c2ccc([N+](=O)[O-])cc2)n1O	none
CC(C)N=c1scc(-c2cccs2)n1/N=C/c1ccc(O)c(O)c1O	Mcl1 Noxa PPI 52
Cc1ccc(-n2nnnc2SCc2ccccn2)cc1C	none
COc1ccc(OC)c(NC(=O)c2cc(-c3cc(Cl)ccc3O)n[nH]2)c1	none
COc1ccc2nc(NC3=NCCC3)sc2c1	none
NS(=O)(=O)c1ccc(NCc2cc(Cl)ccc2OCc2ccccc2F)cc1	none
CCn1c(SCCN2CCCCC2)nnc1-c1ccc(S(=O)(=O)N2CCOCC2)cc1	14-3-3 Bad inh 74.6
C=CSc1sc(Cl)c(N2CCOCC2)c1[N+](=O)[O-]	none
COc1cc(/C=N/n2cc(-c3ccccc3)[nH]c2=S)cc(OC)c1O	none (no result: Arbovirus anti, Bim-Mcl-1)
Clc1cccc(N/N=C/c2ccc(N3CCOCC3)s2)c1	Mcl1 Noxa PPI 87
Cc1ccccc1CN1CCN(Cc2ccccc2C(F)(F)F)CC1	14-3-3 Bad inh 74.7
Nc1ncnc2oc(-c3ccco3)c(-c3ccco3)c12	Mcl1 Noxa PPI 82.1
CCOc1cc(S(=O)(=O)Nc2ccccn2)ccc1F	Bim-Mcl-1 50.0
COc1ccc(/C=C/C(=O)Nc2cc(C(F)(F)F)ccc2Cl)cc1OC	Arbovirus anti 32.0
Cc1ccc(Nc2cc(-n3nc(C)cc3C)ncn2)c(C)c1	Mcl1 Noxa PPI 56
CCNc1cc(Nc2c(C)n(C)n(-c3ccccc3)c2=O)c([N+](=O)[O-])c2nonc12	none (no result: Arbovirus anti, Bim-Mcl-1)
CC(C)(C)S(=O)(=O)/C(C#N)=N/Nc1ccc(Cl)cc1	none
CNc1ccc(/C=C/C(=O)c2ccc3c(c2)OCCO3)cc1[N+](=O)[O-]	none
COc1ccc(/C=C/C(=O)c2cc(Br)ccc2O)cc1OC	none
O=C(O)c1cc(O)c2c(c1)C(=O)c1cccc(O)c1C2=O	Mcl1 Noxa PPI 61.2, 14-3-3 Bad inh 74.2
CC12CCC(C(=O)Nc3nc4ccccc4s3)(OC1=O)C2(C)C (centres undefined)	none
Fc1ccc(-n2c(-c3ccc4ccccc4n3)n[nH]c2=S)cc1Cl	none
c1coc(-c2nc3ccccc3nc2-c2ccco2)c1	Mcl1 Noxa PPI 84.8 (no result: 14-3-3 Bad inh)
O=C(O)c1cnc(-c2ccccc2)nc1Sc1ccc(Cl)cc1	Arbovirus anti 66 (no result: 14-3-3 Bad inh)
COc1cc(/C=N/N2C(=O)CSC2=S)cc(Br)c1O	Mcl1 Noxa PPI 58
Fc1cccc(Cl)c1CNc1ccc(N2CCCC2)cc1	Mcl1 Noxa PPI 72.3
COc1ccc(C2CC(=O)c3cnc(Nc4cc(C)cc(C)c4)nc3C2)cc1 (centres undefined)	14-3-3 Bad inh 75.6
O=S(=O)(Cc1cc(Cl)nc(-c2ccncc2)n1)c1ccccc1	Mcl1 Noxa PPI 81
CCCCOc1ccc(C(O)C(CN2CCOCC2)c2ccccc2)cc1 (centres undefined)	none (no result: Arbovirus anti, Bim-Mcl-1)
O=C(O)c1ccc(-c2nc(-c3ccc(Cl)c(Cl)c3)cs2)cc1	none
CC(=O)Oc1ccc(C(c2ccc(OC(C)=O)cc2)c2ccccn2)cc1	Mcl1 Bid PPI 86.9
C/C=C(\C)CN1CCN(c2ccccc2F)CC1	Mcl1 Bid PPI 53
Cc1nc(N2CCN(C)CC2)[nH]c(=O)c1Cc1cccc2ccccc12	none
COc1ccc(-c2cc3nc(C)cc(N4CC(C)CC(C)C4)n3n2)cc1 (centres undefined)	none (no result: Bim-Mcl-1)
C=CS(=O)(=O)c1sc(Cl)c(N2CCOCC2)c1[N+](=O)[O-]	Mcl1 Bid PPI 69.1, Mcl1 Noxa PPI 67.4
CC(C)(C)c1ccc(N2C(=O)CSC2c2cccnc2)cc1 (centres undefined)	none (no result: Arbovirus anti, Bim-Mcl-1)
CC(C)OC(=O)CSc1nnc2n1C(C)(C)Cc1ccccc1-2	none (no result: 14-3-3 Bad inh)
Cc1ccc2nc(NC(=O)c3ccc(N4C(=O)CCC4=O)cc3)sc2c1	Mcl1 Noxa PPI 58.4
CCOC(=O)c1cc(-c2ccccc2)sc1NC(=O)COC(=O)c1ccc(Cl)c(S(N)(=O)=O)c1	none
O=C(NNC(=O)C1CCN(Cc2ccccc2)CC1)c1cccc(Cl)c1	none
NC(=O)C(=CNc1nc(-c2ccc(Cl)c(Cl)c2)cs1)C(N)=O	Mcl1 Noxa PPI 73.3 (no result: Arbovirus anti, Bim-Mcl-1)
